FLuc inh = inhibitors of firefly (Photinus pyralis) luciferase | 76,000 compounds, 2.5% hits | P08659 | purified P. pyralis luciferase, luminescence, biochemical | AID 1347043 | Potency, µM (top dose mostly 115 µM), hits mostly inhibitors; note: % is set by controls: 0 for no effect and ±100 for the full control effect; nearly all actives have a fitted effect of over 65% in size
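Luminescence read by CCD imager after adding enzyme (10nM final) to wells holding compound, titrated in qHTS. Substrates 10uM each D-luciferin and ATP; buffer 50mM Tris acetate pH 7.5, 10mM Mg acetate, Tween-20, BSA.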
3T3 cytotox = kills NIH 3T3 cells | NIH 3T3 viability, CellTiter-Glo ATP luminescence, 48-72 h | 94,000 compounds, 4.3% hits | Potency, µM (top dose mostly 96.7 µM), for inactives: at the top dose activity change, negative = cytotoxicity, most hits filed as inhibitors | AID 1345082; note: % is set by controls: 0 for no effect and ±100 for the full control effect; nearly all actives have a fitted effect of over 55% in size
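ATP-dependent luminescence (CellTiter-Glo) served as the viability signal for NIH 3T3 cells treated with compound for 48 or 72 hr at 37 °C.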
HEK293 tox = kills HEK 293 cells; HEK 293 viability, ATP luminescence (CellTiter-Glo), 48-72 h; Potency, µM (series often up to 115 µM), for inactives: top-dose activity change, negative = cytotoxicity, actives largely listed as inhibitors; 94,000 compounds, 6.6% hits; note: % is set by controls: 0 for no effect and ±100 for the full control effect; nearly all actives have a fitted effect of over 60% in size
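HEK 293 cells seeded at 250 cells/well were exposed to compound for 48 or 72 hr at 37 degree Celsius. Viability taken as ATP content by CellTiter-Glo luminescence.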
hNpr1 antagonist = blocks ANP-stimulated signaling of human Npr1 receptor; Potency, µM (highest dose often 46.3 µM), without a hit: top-dose activity change, negative = inhibition, hits mostly inhibitors; P16066; 76,000 compounds, 1.6% hits; HEK293 hNpr1 GloSensor cGMP, ANP-stimulated luminescence; calls by dose curve; note: % is set by controls: 0 for no effect and ±100 for the full control effect; nearly all actives have a fitted effect of over 60% in size
Target sequence (P16066 whole entry, looked up): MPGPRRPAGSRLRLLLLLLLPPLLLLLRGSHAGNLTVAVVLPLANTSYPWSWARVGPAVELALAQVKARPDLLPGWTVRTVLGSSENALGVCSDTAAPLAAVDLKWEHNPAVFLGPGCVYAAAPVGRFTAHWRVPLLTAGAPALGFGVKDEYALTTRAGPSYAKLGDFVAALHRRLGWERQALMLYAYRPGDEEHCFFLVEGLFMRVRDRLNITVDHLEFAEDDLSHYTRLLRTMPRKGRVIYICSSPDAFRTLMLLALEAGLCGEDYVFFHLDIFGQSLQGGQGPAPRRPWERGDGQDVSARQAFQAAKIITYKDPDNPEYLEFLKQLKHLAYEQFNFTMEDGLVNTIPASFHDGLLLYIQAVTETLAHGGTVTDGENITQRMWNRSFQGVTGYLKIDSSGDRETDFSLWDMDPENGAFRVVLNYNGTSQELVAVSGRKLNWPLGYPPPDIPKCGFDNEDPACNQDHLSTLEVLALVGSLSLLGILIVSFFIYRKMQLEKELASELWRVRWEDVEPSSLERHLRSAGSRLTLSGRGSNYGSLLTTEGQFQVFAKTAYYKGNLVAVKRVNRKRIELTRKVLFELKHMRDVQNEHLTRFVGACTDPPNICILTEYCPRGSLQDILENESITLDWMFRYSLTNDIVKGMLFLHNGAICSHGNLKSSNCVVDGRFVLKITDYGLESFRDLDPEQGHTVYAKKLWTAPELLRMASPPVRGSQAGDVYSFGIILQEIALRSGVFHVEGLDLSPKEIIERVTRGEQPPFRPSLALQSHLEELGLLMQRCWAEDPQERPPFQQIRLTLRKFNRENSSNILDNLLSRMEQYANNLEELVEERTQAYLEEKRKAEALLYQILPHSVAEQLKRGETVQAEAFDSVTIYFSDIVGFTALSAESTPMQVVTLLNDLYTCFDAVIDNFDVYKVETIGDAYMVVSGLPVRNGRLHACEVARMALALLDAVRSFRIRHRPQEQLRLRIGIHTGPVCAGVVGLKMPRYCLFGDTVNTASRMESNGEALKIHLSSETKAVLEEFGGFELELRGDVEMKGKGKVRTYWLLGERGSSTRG
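HEK293 cells stably expressing human Npr1 and cGMP GloSensor pGS-40F, loaded 2 h with 2% GloSensor reagent, given compound 30 min at room temperature. Luminescence read before and 20 min after 0.1 nM hNppA.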
NPR1 antag cnf = hNpr1 antagonism, confirmation assay | Potency, µM (doses to about 57.6 µM), for inactives: at the highest dose activity change, negative = inhibition, usual class: inhibitors | 1,400 compounds, 76% hits | shares compounds with hNpr1 antagonist | HEK293 hNpr1 cGMP GloSensor luminescence, ANP-stimulated | AID 1347044; calls by dose curve; note: nearly all actives have a fitted effect of over 70% in size
Npr2 selectivity = selectivity test of Npr1 antagonists against human Npr2; HEK293 hNpr2 GloSensor cGMP luminescence, CNP-stimulated; Potency, µM (highest dose often 57.6 µM), inactives show top-dose activity change, negative = inhibition, most hits filed as inhibitors; shares compounds with hNpr1 antagonist; 1,400 compounds, 67% hits; calls by dose curve; note: nearly all actives have a fitted effect of over 70% in size
FLuc counter = counter-screen for Npr1 antagonists: firefly luciferase inhibitors. shares compounds with hNpr1 antagonist. purified FLuc enzyme, luminescence, Km substrate. Potency, µM (highest dose often 57.6 µM), without a hit: at the top dose activity change, negative = inhibition, actives largely listed as inhibitors. 1,400 compounds, 0.7% hits. AID 1347047; note: 0% is about no effect
GloSensor cGMP = counter-screen for Npr1 antagonists: GloSensor control cell line; shares compounds with hNpr1 antagonist; HEK293 GloSensor cGMP, SNP-stimulated, luminescence; Potency, µM (doses to about 57.6 µM), for inactives: at the top dose activity change, negative = inhibition, hits mostly inhibitors; 1,400 compounds, 69% hits; calls by dose curve; note: % is set by controls: 0 for no effect and ±100 for the full control effect; nearly all actives have a fitted effect of over 70% in size
Active calls of the source: *; i = inactive; u = inconclusive; x = no result shown; ! = not active in a repeat; [ ] = another dose, or the depositor's remark. Only some compounds are listed: those with a hit (about 11% of all), similar ones and a draw of the others. Unless noted, calls come from the whole dose curve; as a rule, active = well fitted curve in the direction sought with a large enough effect; inconclusive = small, poorly fitted or top-dose-only effect, or another doubt; inactive = no such curve, though single readings can be large; an effect the other way counts as inactive or inconclusive. Potency is the fitted concentration of half-maximal effect.

SMILES	FLuc inh	3T3 cytotox	HEK293 tox	hNpr1 antagonist	NPR1 antag cnf	Npr2 selectivity	FLuc counter	GloSensor cGMP
COc1ccc(C(=O)N2CCC(C(=O)N3CCC4(CC3)CC(=O)Nc3ccccc3O4)C2)cc1 (centres undefined)	x	-33%	-22%	x	x	x	x	x
C1CC(c2noc(C34CC5CC(CC(C5)C3)C4)n2)CO1 (centres undefined)	i	-27%	u	2%	x	x	x	x
C=CCNC(=O)c1ccc(-c2nnc3ccc(NC(=O)C4CCC4)cn23)cc1	u	-19%	-3%	-3%	x	x	x	x
COCc1cc(C[C@@H]2C[C@H](NC(=O)COc3ccccc3)C2(C)C)no1	i	u	u	u	x	x	x	x
Cc1ccc(S(=O)(=O)N2CCc3c(C(=O)NCC(C)C)cccc32)cc1	i	u	u	u	u	u	0%	u
O=C1Nc2ccccc2C12CCN(c1cc(C3CC(O)C3)ncn1)CC2 (centres undefined)	i	-29%	u	4%	x	x	x	x
O=C(CC1CCCC1)N1CCC(Cc2nc(-c3ccc(F)cc3)no2)CC1	i	u	u	2.2µM*	2.2µM*	3.1µM*	3%	3.1µM*
FC(F)(F)C1CN(c2ccnc3ccc(Cl)cc23)CCO1 (centres undefined)	i	u	40µM*	11µM*	22µM*	22µM*	0%	22µM*
COc1ccc(C(=O)N2CCC3(CC2)CC(c2cccc(C(F)(F)F)c2)=NO3)cc1	i	22µM*!	35µM*!	11µM*	24µM*	27µM*	3%[6.39 µM]	u
CN(C)c1cccc(C(=O)N2CCN(C(=O)c3nnn4c3COC(c3ccc(Cl)cc3)C4)CC2)c1 (centres undefined)	i	u	u	13µM*	24µM*	24µM*	-29%	24µM*
COCC(NC(=O)c1ccc2nc(C3CCCCC3)oc2c1)c1ccnn1C (centres undefined)	i	-24%	u	u	-29%	u	5%	-9%
COc1ccc(Cl)cc1-c1ccc2c(n1)CN(CCOc1ccccc1)C(=O)CO2	i	u	100µM*	22µM*	35µM*	35µM*	1%[86.2 µM]	31µM*
CC(C)Cc1cn(CC2CCCN(C(=O)NC3CCCCCC3)C2)nn1 (centres undefined)	i	u	u	10µM*	17µM*	17µM*	1%	12µM*
COc1ccc(-c2noc(CC3CCN(C(=O)C4CCN(C(=O)c5ccccc5)CC4)CC3)n2)cc1	i	u	u	8.9µM*	19µM*	17µM*	0%	12µM*
CCN1CCN(C(=O)CN2CC3CC(C2)[C@H]2CCCC(=O)N2C3)CC1 (some centres undefined)	i	3%	-7%	7%	x	x	x	x
Cc1nn2c(c1-c1ccccc1Oc1ccccc1)N(C(=O)COc1ccccc1)CCC2	i	u	79µM*	u	31µM*	22µM*	1%[86.2 µM]	u
CC(C)c1ccc(CC(=O)N2CCCc3ncc(C(=O)Nc4ccccn4)cc32)cc1	i	100µM*	32µM*	20µM*	11µM*	18µM*	-1%[86.2 µM]	11µM*
COc1ccc(C(=O)N2CCc3ccc(C(=O)Nc4ccc(OC)cc4C)cc32)cc1	i	-7%	u	-25%	x	x	x	x
O=C(c1ccc(-c2ncc3cnc(-c4cccc(F)c4)cn23)cc1)N1CCc2cccnc21	i	32µM*	10µM*	18µM*	14µM*	14µM*	-17%[86.2 µM]	18µM*
